Screening data: PubChem, Broad Institute
This excerpt belongs to a sample that is enriched for hits.
NSD2 block = blocks human NSD2 histone methyltransferase activity; actives 0.07% (n = 44,000); O96028; inhibition, % at 12.5 µM; NSD2-SET H3K36me1 DELFIA fluorescence, biochemical; in the data active = inhibition above about 54%, passing the limit was not always enough;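 note: inhibitors reduce the monomethyl H3K36 fluorescence signal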
Starred values were filed as active, the others as inactive.

SMILES	NSD2 block
Oc1ccc2c(c1O)OCC1c3cc4c(cc3OC21)OCO4 (centres undefined)	4
O=C(NCCCN1CCCC1=O)c1cc(-c2ccccn2)nc2ccc(Br)cc12	4
COc1ccc(-c2cc(=O)c3c(O)c(OC)c(O[C@@H]4O[C@H](CO)[C@@H](O)[C@H](O)[C@H]4O[C@@H]4O[C@@H](C)[C@H](O)[C@@H](O)[C@H]4O)cc3o2)cc1	-4
C/C=C(C)\C=N\NC(=O)CCCCCCC(=O)Nc1ccccc1O	-12
COc1cc(/C=C/C(=O)O[C@@H]2C[C@@](O)(C(=O)O)C[C@@H](O)[C@@H]2O)ccc1O	12
C[C@@H]1O[C@@H](O[C@@H]2[C@@H](O)[C@H](O[C@@H]3[C@@H](O)[C@@H](O)[C@H](O[C@H]4[C@H](OC(=O)[C@]56CCC(C)(C)C[C@H]5C5=CCC7[C@@]8(C)C[C@H](O)[C@H](O[C@@H]9O[C@H](C(=O)O)[C@@H](O)[C@H](O)[C@H]9O)[C@@](C)(CO)C8[C@H](O)C[C@@]7(C)[C@]5(C)C[C@H]6O)O[C@@H](CO)[C@@H]4O)O[C@H]3C)OC[C@H]2O)[C@H](O)[C@H](O)[C@H]1O (some centres undefined)	74*
O=S(=O)(c1ccc(-c2cc(C(F)(F)F)on2)s1)N1CCc2c([nH]c3ccc(F)cc23)C1	-20
Cc1cc(O)c(C)c2c1Oc1c(C)c(O)cc(C)c1C(=O)O2	-3
O=c1c(O[C@@H]2O[C@H](CO)[C@@H](O)[C@H](O)[C@H]2O)c(-c2ccc(O)cc2)oc2cc(O)cc(O)c12	-8
O=C(NO)c1ccc(C(=O)N/N=C/c2cccc(Oc3ccccc3)c2)cc1	1
COc1cc2c(cc1OC)CN(C(=O)[C@H]1[C@@H]3C(=O)O[C@@H](c4ccccc4)[C@@H](c4ccccc4)N3[C@@H](c3ccc(O)cc3)[C@]13C(=O)Nc1ccc(C#CC4=CCCCC4)cc13)CC2	-6
COc1ccc(COC[C@@]23Oc4ccccc4[C@@H](NC(=O)N2C)[C@H]3COC(=O)c2ccccc2)cc1	6
O=C(CCCCCC(=O)NN=C1CCCCCCC1)NO	-3
O=C(O)CCCCCCC(=O)N/N=C/CCC1CCCCC1	2
CC1(C)CC[C@]2(C(=O)O[C@@H]3O[C@H](CO)[C@@H](O)[C@H](O)[C@H]3O)CC[C@]3(C)C(=CCC4[C@@]5(C)C[C@@H](O)[C@H](O)[C@@](C)(CO)C5[C@H](O)C[C@]43C)C2C1 (some centres undefined)	17
O=C(N/N=C/c1cn(S(=O)(=O)c2ccccc2)c2ccccc12)c1ccccc1O	5
O=C(NO)c1ccc(C(=O)N/N=C/c2ccc(O)c(O)c2O)cc1	61*
Cc1nnc(Sc2ccc(/C=N/NC(=O)CCCCC(=O)NO)o2)n1C	-3
O=C(N/N=C/c1ccoc1)c1ccccn1	0
C=C/C=C/[C@@H]1C(=C)CN([C@@H](Cc2ccc(N=[N+]=[N-])cc2)C(=O)OC)[C@H]1[C@@H](O)Cc1ccccc1	1
COc1ccc2c(c1)O[C@H]1c3ccc(O)cc3OC[C@@H]21	2
O=C(N/N=C/c1cccs1)c1ccccc1O	3
O=C1/C(=C/c2ccc(N3CCOCC3)cc2)CCC1C1CCCC1 (centres undefined)	2
COC(=O)C1=CO[C@@H](O[C@@H]2O[C@H](CO)[C@@H](O)[C@H](O)[C@H]2O)[C@H]2[C@@H]1C=CC21C=C([C@H](C)OC(=O)/C=C/c2ccc(O)cc2)C(=O)O1 (some centres undefined)	76*
CC(C)(O)CCC(=O)C(C)(O)C1C(O)CC2(C)C3CC=C4C(CC(O)C(OC5OC(CO)C(O)C(O)C5O)C4(C)C)C3(C)C(=O)CC12C (centres undefined)	0
NC(=O)C1CCCN(/[N+]([O-])=N/OCCBr)C1 (centres undefined)	-4
CCc1ccccc1N(CC(=O)N1CCC(Cc2ccccc2)CC1)S(C)(=O)=O	4
O=C(CCCCCCC(=O)Nc1ccccc1O)N/N=C/c1cc(Cl)cc(Cl)c1O	-6
O=c1c(O[C@@H]2O[C@H](CO)[C@H](O)[C@H](O)[C@H]2O)c(-c2cc(O)c(O)c(O)c2)oc2cc(O)cc(O)c12	85*
